Among all 290,000 compounds or so, about 3,000 (1%) were called active. Only a selection was taken, and actives are over-represented in it overall. A number with no mark means an inactive call. No stated cut-off is given here; in the data, active means inhibition mostly above about 36% (no sharp cut-off); inactive means mostly below about 34%.
assay: NOD1 signaling inhibitors, primary screen, cell-based, luminescence, uHTS (AID 1578); conditions: NOD1-driven NF-kB luciferase reporter cells, at 4 µM, stronger effect = higher value;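 further: HEK-293T reporter cells stimulated with the NOD1 agonist gamma-tri-DAP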

| Compound | inhibition |
| --- | --- |
| Cc1ccc(-c2c[n+]3c(n2-c2ccccc2)CCC3)cc1 | 25.4% |
| O=C(c1cccnc1)N1CCc2ccccc2C1 | -0.9% |
| CC1CCCCC1NC(=O)CSc1nnc(-c2ccccc2)n1N (centres undefined) | 11.7% |
| Cc1cc(C)n2nc(SCc3cccc(S(=O)(=O)N(C)C)c3)nc2n1 | 7.2% |
| Cc1sc2ncnc(Sc3ccccc3C(=O)Nc3ccc(Br)cc3)c2c1C | 9.8% |
| O=C(OCC(=O)N1CCc2ccccc21)c1c2c(nc3ccccc13)CCCCC2 | 4.9% |
| CCC(Oc1ccccc1OC)C(=O)N1CC(=O)Nc2ccccc21 (centres undefined) | 29% |
| O=C(COC(=O)CCC(=O)c1ccc(F)cc1)Nc1ccc(N2CCOCC2)cc1 | -6.3% |
| O=C(CCCc1ccccc1)c1ccc2c(c1)OCCO2 | 54.9% (active) |
| O=C(Nc1ccccn1)c1ccc(C(=O)Nc2ccccn2)cc1 | -5.1% |
| O=C(NC(c1cccnc1)C(F)(F)F)c1cc(COc2ccc3c(c2)CCCC3)on1 (centres undefined) | 1.4% |
| O=C(Oc1cc(=O)oc2ccccc12)c1ccccc1 | -8.5% |
| Cc1cccc(N=N/C(=C\O)C(=O)c2cccs2)c1 | 27% |
| Cc1cc(=O)oc2c(C)c(OCC(=O)N3CCC(C(=O)O)CC3)ccc12 | -25.2% |
| COC(=O)C1=C(C)NC(=O)NC1c1cn(-c2ccccc2)nc1-c1cccs1 (centres undefined) | -21.3% |
| CCN(CC)c1ccc(/C=C(\C#N)c2ccccn2)cc1 | -55.6% |
| Oc1c(Cl)cc(Cl)cc1/C=N/NC(=S)NC1CC2C=CC1C2 (centres undefined) | 26.6% |
| COc1ccc2nc(N/C(N)=N/C(=S)Nc3cccc(C)c3)nc(C)c2c1 | 51.4% (active) |
| Nc1nonc1-n1nnc(C(=O)N/N=C/c2ccc(OCc3ccccc3)cc2)c1COc1ccc(F)cc1 | -0.6% |
| Cc1ccc(C(C)C)c(OCCNC(=O)c2cncc(Br)c2)c1 | 16.6% |
| O=S(=O)(c1ccc(Cl)c(Cl)c1)c1snnc1-c1ccccc1 | 77.3% (active) |
| COc1cccc2cc(-c3cc(=O)oc4cc(C)c(OCC(C)=O)cc34)oc12 | 71.3% (active) |
| Cc1noc2ncnc(N3CCCC3)c12 | -13.8% |
| COc1ccc(CCC(=O)O)cc1OC | -2.3% |

| Compound | inhibition |
| --- | --- |
| NC(=O)c1cc2ccc(O)cc2oc1=Nc1ccccc1 | 92.8% (active) |
| COc1ccccc1C(=O)NNC(=O)C1CCCO1 (centres undefined) | -10.6% |
| O/C=c1\ccc2cccc3nc(C(F)(F)F)nc1c23 | 38% (active) |
| O=C(Cn1c(=O)[nH]c2ccccc2c1=O)Nc1cccnc1 | -10.3% |
| CCCN(CC(=O)Nc1ccc(C(C)=O)cc1)CC(=O)Nc1ccccc1C | -32.2% |
| Cc1ccc2cccc(N)c2n1 | -43.8% |
| CC(NC(=O)C1CCCC1)C1CC2CCC1C2 (centres undefined) | 96.5% (active) |
| Cc1cccc(NC(=O)C2COc3ccccc3O2)c1 (centres undefined) | -23% |
| CC(=O)c1c(O)c2ccccc2n(C2CCCCC2)c1=O | 57.4% (active) |
| Cc1ccc(SCc2cc(=O)[nH]c(/N=C(\N)Nc3cccc4ccccc34)n2)cc1 | -11.6% |
| COc1ccc(NC(=S)NC(NC(C)=O)C(Cl)(Cl)Cl)c([N+](=O)[O-])c1 (centres undefined) | -5.3% |
| CC(=O)Nc1ccc(C2=NN(c3ccccc3)C(c3cccs3)C2)cc1 (centres undefined) | -0.7% |
| O=C(NCc1cccnc1)/C(=C\c1ccc(-c2ccc(Br)cc2)o1)S(=O)(=O)c1ccccc1 | 106% (active) |
| O=c1[nH]c(CSc2ncnc3sc(-c4ccccc4)cc23)nc2ccccc12 | 6.6% |
| CCc1ccc(OCc2nnc(SCCN3CCOCC3)n2CC)cc1 | -13.7% |
| N#C/C(=C(/O)c1ccc([N+](=O)[O-])cc1)c1nc2ccccc2[nH]1 | 3.7% |
| CC(=O)O/N=C(/c1nonc1N)N(C)C | -21.6% |
| O=C(COn1nnc2ccc(C(F)(F)F)cc21)Nc1c(Cl)cccc1Cl | -17.9% |
| Fc1ccc(C2NCCn3cccc32)cc1 (centres undefined) | 25.8% |
| CCn1cc(Cl)c(C(=O)N2N=C(c3ccc4ccccc4c3)CC2c2ccccc2O)n1 (centres undefined) | 61.4% (active) |
| COc1ccc(C(=O)c2no[n+]([O-])c2C(=O)c2ccc(OC)cc2)cc1 | 6.8% |
| Cc1ccc(SCC(=O)N2N=CCC2c2ccccc2)cc1 (centres undefined) | -19.9% |
| O=C(CSc1nnnn1-c1ccccc1)CC(=O)Nc1ccc(Cl)cc1 | 73.1% (active) |
| Cc1[nH]c(-c2ccc(F)cc2)cc1C(=O)N1CCN(c2ccccc2)CC1 | -4.4% |

| Compound | inhibition |
| --- | --- |
| COc1ccc(CN2C(=O)C(C)N(C(=O)c3c(F)cccc3F)c3ccccc32)cc1 (centres undefined) | 6.5% |
| O=C(Nc1ccccc1)c1cn2ccccc2n1 | 1.1% |
| Cc1nc(C)c(-c2csc(Nc3ccc(N)cc3)n2)s1 | 16.7% |
| Cc1cc(-c2onc3ccc(Cl)cc23)ccc1O | 52.9% (active) |
| O=C(Nc1ccc(Cc2ccncc2)cc1)c1ccc(S(=O)(=O)N2CCOCC2)cc1 | 31.5% |
| Cc1ccc(-n2ncc3c(SCc4cccnc4)ncnc32)c(C)c1 | 1.6% |
| COc1ccc(CNC(=S)Nc2ccccc2-c2ccccc2)cc1 | -26.8% |
| Cc1cc(C)c(-n2c(SCCS(=O)(=O)c3ccc(F)cc3)n[nH]c2=O)c(C)c1 | 69.7% (active) |
| Cc1cccnc1Nc1ncnc(N)c1[N+](=O)[O-] | -32% |
| C=CCn1c(CSc2ccccc2[N+](=O)[O-])n[nH]c1=S | -1.6% |
| CN(C(=O)c1ccccc1C(=O)OCC(=O)NC(=O)NC(C)(C)C)C1CCCCC1 | -11.4% |
| O=c1[nH]ncc2c3ccccc3n(Cc3ccccc3)c12 | 36.5% |
| CC(C)(CO)NS(=O)(=O)c1ccc2c(c1)oc(=O)c1cc(S(=O)(=O)NC(C)(C)CO)ccc12 | -6.5% |
| CCOc1ccc(C(=O)Nn2cnnc2)cc1OCC | -0.7% |
| O=C(NCc1ccccc1)c1cnsn1 | -16.6% |
| CCc1cc2c3c(c1)C1(C(=O)N3C(C)(C)C=C2C)C(C#N)=C(N)Oc2[nH]c(=O)[nH]c(=O)c21 (centres undefined) | 54.6% (active) |
| Cc1csc(NC(=O)CSc2nnc3ncccn23)n1 | -6.2% |
| O=C(N/N=C/c1ccccn1)c1ccc(N/N=C/c2ccccn2)cc1 | -58.4% |
| CCc1ccc(NC(=O)c2cc(CC(C)C)on2)cc1 | -39.3% |
| c1ccc(CN(Cc2ccccc2)c2ncnc3c2nnn3Cc2ccccc2)cc1 | -2.6% |
| CCN(C(=O)COC(=O)CSc1ccc([N+](=O)[O-])cc1)C1CCS(=O)(=O)C1 (centres undefined) | -23.6% |
| CCOc1ccc(NC(=O)C2CCN(S(=O)(=O)c3ccc4c(c3)CC(C)N4C(C)=O)CC2)cc1 (centres undefined) | -19.4% |
| COc1ccc2sc3ccccc3c(=O)c2c1 | -32.1% |
| CCCCOC(=O)C1C2C=C[C@]3(CN(C(C)c4ccc(OC)cc4)C(=O)[C@H]13)O2 (some centres undefined) | 11.8% |

| Compound | inhibition |
| --- | --- |
| CC(CCc1ccccc1)NC(=S)NC(=O)c1ccco1 (centres undefined) | -37% |
| CC1(C)CCSC(/C=C/c2ccccc2)=N1 | 73.3% (active) |
| C=CCn1c(/N=C/c2ccc(OC)cc2)nc2ccccc21 | -6.3% |
| C/C(=N\NC(=O)c1ccccc1O)c1cccs1 | 69.7% (active) |
| COc1ccc(-n2c(=O)[nH]c3cc(C(=O)NCCc4ccc(Cl)cc4)ccc3c2=O)cc1OC | 7.4% |
| COc1ccc(Cl)cc1N/C(N)=N/c1nc(CSc2ccc(C)cc2)cc(=O)[nH]1 | -6% |
| COc1ccc(-c2c(-c3cc(OC)c(OC)c(OC)c3)noc2C)cn1 | -8.6% |
| O=C(O)c1ccc(N/N=C/c2c(F)cccc2Cl)cc1 | 26.1% (active) |
| COC(=O)c1ccsc1NC(=O)CCc1ccccc1 | -59.2% |
| COc1ccc2c(C)cc(SCC(=O)Nc3cccnc3Cl)nc2c1 | -12.9% |
| CCc1nc2ccccc2c(C(=O)OCC(=O)Nc2ccc(S(=O)(=O)N3CCOCC3)cc2)c1C | -22% |
| CCOc1ccccc1NC(=O)c1sc2ncn(CC(=O)N3CCOCC3)c(=O)c2c1C | 1.5% |
| CCOC(=O)c1ccc(NC(=S)NCCc2ccccc2)cc1 | 0.7% |
| Cc1ccc(CNC(=O)/C=C/c2ccc(Br)o2)cc1 | -7.4% |
| CC(Sc1n[nH]c(N)n1)C(=O)NC1CCCCC1C (centres undefined) | -7.3% |
| CCN1CCN(c2nc3c(c(=O)n(C)c(=O)n3C)n2Cc2cccc3ccccc23)CC1 | -7.8% |
| CCOC(=O)NC1(C(F)(F)F)C(=O)N(Cc2ccccc2)C2=C1C(=O)CC(C)(C)C2 (centres undefined) | 0.2% |
| CCc1ccc(C(C(=O)NC2CCCC2)N(C(=O)/C=C/C(=O)Nc2cc(C)on2)c2ccccc2C)cc1 (centres undefined) | 76.7% (active) |
| O=C(CCCSc1ccc(Cl)cc1)Nc1ccccc1O | 59.4% (active) |
| Nc1c(N2CCCC2)c2ccccc2oc1=O | -10.9% |
| O=C(CSc1nnc(CNC(=O)c2ccc(F)cc2)o1)NCCc1ccccc1 | -16% |
| COc1ccccc1-c1nc(-c2ccccn2)no1 | 27.3% |
